An excerpt weighted towards active compounds, which were near 7.4% of everything screened.
NPC1 prom act – qHTS Assay for NPC1 Promoter Activators | Potency, µM (highest dose often 9.22 µM), without a hit: at the highest dose activation, actives largely listed as activators | Huh7 NPC1 promoter luciferase reporter, 24 h | 320,000 compounds, 2.4% hits; further: % of control where 0% means no effect; nearly all actives have a fitted effect of over 60% in size
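Quantitative HTS used a cell-based reporter: Huh7 cells stably bearing the NPC1 promoter upstream of luciferase were treated with compounds for 24 h, and promoter activation was read as luminescence.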
SMN2 splice up – qHTS Assay for Enhancers of SMN2 Splice Variant Expression. HEK293 SMN2-luciferase splicing reporter, luminescence, 30-36 h. 210,000 compounds, 2.8% hits. Potency, µM (doses to about 46.1 µM), without a hit: top-dose activity change, positive = activation, usual class: activators; further: % of control where 0% means no effect; nearly all actives have a fitted effect of over 55% in size
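HEK293 cells carry an SMN2 […]–luciferase reporter in which exon 7 inclusion puts luciferase in frame. Cells were plated 10-12 h before compound addition, then incubated 30-36 h at 37C. ONE-Glo luminescence was read; sodium butyrate at 4.5 mM final served as control.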
ELG1 genotoxic – qHTS screen for small molecules that induce genotoxicity in human embryonic kidney (HEK293T) cells expressing luciferase-tagged ELG1; HEK293T ELG1-luciferase reporter, luminescence, 16 h; Potency, µM (titrated, usually from 46 µM), without a hit: at the highest dose activity change, positive = activation, actives largely listed as activators; 330,000 compounds, 1.3% hits; further: % of control where 0% means no effect; nearly all actives have a fitted effect of over 60% in size
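Quantitative HTS format in 1536-well plates. HEK293T ELG1-luciferase reporter cells receive test compound and are incubated 16 hr at 37 °C, 5% CO2; ONE-Glo added, 30 min room temperature, then luminescence read.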
Rab9 prom act – qHTS Assay for Rab9 Promoter Activators. Huh7 Rab9 promoter-luciferase reporter, luminescence, 24 h. Potency, µM (series often up to 9.22 µM), without a hit: at the highest dose activation, negative = inhibition, hits mostly activators. AID 485297, 2010. 320,000 compounds, 2.8% hits; further: % of control where 0% means no effect; nearly all actives have a fitted effect of over 60% in size
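Huh7 cells stably carrying Rab9 promoter–luciferase reporter, plated 1500 cells/well, compound added after 2 h and incubated 24 h at 37 °C; luciferase luminescence then read after 10 min with detection reagent.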
FLuc counter – qHTS profiling assay for firefly luciferase inhibitor/activator using purifed enzyme and Km concentrations of substrates (counterscreen for miR-21 project) | Luciferin 4-monooxygenase (Photinus pyralis), P08659 | purified FLuc, Km substrates, luminescence inhibition | Potency, µM (top dose mostly 57.5 µM), for the others: at the top dose activity change, negative = inhibition, actives largely listed as inhibitors | 360,000 compounds, 6.9% hits | AID 588342, 2011;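 further: plate controls were vehicle for no effect and reference inhibitor for full effect; nearly all actives have a fitted effect of over 55% in size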
Target sequence (P08659 whole entry, looked up): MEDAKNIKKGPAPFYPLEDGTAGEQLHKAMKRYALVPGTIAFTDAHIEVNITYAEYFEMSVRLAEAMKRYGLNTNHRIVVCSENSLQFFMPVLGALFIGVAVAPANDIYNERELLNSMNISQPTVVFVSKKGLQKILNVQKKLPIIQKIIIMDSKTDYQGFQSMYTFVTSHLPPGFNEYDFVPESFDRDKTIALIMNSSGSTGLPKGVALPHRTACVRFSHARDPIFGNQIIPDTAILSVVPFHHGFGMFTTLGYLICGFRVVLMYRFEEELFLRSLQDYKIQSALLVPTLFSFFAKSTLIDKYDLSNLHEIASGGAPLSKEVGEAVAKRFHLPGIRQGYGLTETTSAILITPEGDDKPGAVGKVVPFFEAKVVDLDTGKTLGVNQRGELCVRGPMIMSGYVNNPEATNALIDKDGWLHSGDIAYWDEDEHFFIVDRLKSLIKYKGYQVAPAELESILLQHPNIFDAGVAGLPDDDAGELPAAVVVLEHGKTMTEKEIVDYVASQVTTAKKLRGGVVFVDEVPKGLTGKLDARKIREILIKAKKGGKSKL
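Purified P. pyralis luciferase, 10 nM final, with Km-level 10 uM D-luciferin and 10 uM ATP in 50 mM Tris acetate pH 7.5, 10 mM Mg acetate, 0.01% Tween-20, 0.05% BSA; 6-point qHTS titration about 60 µM downward; luminescence read.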
Numbers without * were called inactive; ? = inconclusive; nt = no result given; ! = not confirmed by another sample; [ ] = remark or other dose. The call rests on the fitted dose curve; in most records, active means well fitted curve in the direction sought with a large enough effect; inconclusive means small, poorly fitted or top-dose-only effect, or another doubt; inactive means no such curve, though single readings can be large; an effect the other way counts as inactive or inconclusive. Potency means the concentration at half of the fitted maximal effect.

SMILES	NPC1 prom act	SMN2 splice up	ELG1 genotoxic	Rab9 prom act	FLuc counter
O=C(Nc1ccn(C2CC(OC(=O)c3ccccc3)C(CO)O2)c(=O)n1)c1ccccc1 (centres undefined)	1.3%	-7.7%	-4.3%	3.1%	-0.3%
Cc1ccc(-c2cc(C(=O)NC(C)c3ccccc3)c3ccccc3n2)cc1C (centres undefined)	nt	nt	nt	nt	-14.2%
CCOc1ccccc1NC(=O)Nc1ccc2c(c1)OCO2	26.3%	nt	11.2%	?	21.3µM*
COC(=O)c1c(C)[nH]c(C)c1-c1ccccc1Cl	-0.9%	-13.0%	-0.1%	1.4%	11.4%
Cc1cc(NC(=O)c2sccc2C)n(-c2cccc(Cl)c2)n1	2.1%	-3.3%	3.0%	3.1%	26.9µM*
CSc1ncccc1C(=O)Nc1nc2ccc(Oc3ccccc3)cc2s1	-1.0%	11.2%	-0.2%	0.1%	23.9µM*
Cc1nnc(SCC(=O)NCC(=O)Nc2ccc(F)c(F)c2F)n1Cc1ccccc1	0.3%	22.7%	-1.9%	1.8%	-6.0%
CCOc1ccc(NC(=O)CCc2c(C)nn(-c3ccc(N4CCCCC4)nn3)c2C)cc1	?	nt	?	2.82µM*	2.69µM*
COc1ccc(-n2ncc(C(C)NS(=O)(=O)c3cc(F)ccc3C)c2C)cc1 (centres undefined)	0.4%	nt	-6.0%	-2.0%	5.9%
Cc1cc(/C=C2/C(=O)NN(c3ccccc3)C2=O)c(C)n1-c1cccc(O)c1	1.58µM*	-25.4%	?	3.55µM*	0.135µM*
COc1ccc2ccc(O)c(CN(C)CC(=O)Nc3ccccc3C(F)(F)F)c2c1	-1.4%	nt	0.0%	2.9%	0.7%
CCOC(=O)C1CCCN(C(=O)c2cc(-c3ccc(C)cc3)on2)C1 (centres undefined)	?	?	?	0.891µM*	12µM*
CSc1nc2sc3c(c2c(=O)n1C)CCC3	-0.3%	nt	2.8%	-1.6%	-5.9%
Cc1c(NC(=O)c2ccc(Cl)nc2)cccc1-c1nc2cccnc2s1	3.0%	nt	-9.6%	-3.5%	13.5µM*
CCc1ccc(CN(C)CC(=O)Nc2sccc2C#N)cc1	2.3%	-19.3%	-1.2%	-4.4%	-2.7%
Cc1ccc(OCc2cc(C(=O)NC3CCc4ccccc43)no2)cn1 (centres undefined)	-4.8%	nt	-7.6%	-12.7%	-4.1%
CN(C)c1ccc(/C=N/NC(=O)c2ccnn2C)cc1	2.51µM*	nt	?	0.501µM*	5.36µM*
CN1N=C(c2ccc(F)c(F)c2)CSC1=NCc1ccccc1	1.1%	-8.2%	1.1%	1.5%	-17.7%
O=C(CC(=O)Nc1ccccn1)Nc1ccccn1	0.0%	-5.3%	0.3%	-2.7%	0.1%
CCOc1ccc(-c2nc(CSCC(=O)N3CCN(C(=O)c4ccco4)CC3)c(C)o2)cc1	29.9%	-25.9%	-0.6%	21.2%	19µM*
COc1cc(OC)cc(C(=O)NCC(c2cccs2)S(=O)(=O)c2ccc(F)c(C)c2)c1 (centres undefined)	nt	nt	nt	nt	-1.7%
CC(C)c1ccc(OCC(=O)NCc2ccccc2)cc1	7.7%	nt	-0.7%	4.8%	?
CCCCCCC[C@@H](C/C=C/CCC(=O)N(C)C/C(=C/Cl)C/C(=C\C(=O)N1C[C@H](O)CC1=O)OC)OC	nt	nt	-10.7%	nt	nt
Cc1ccc(-c2nc3ccccc3[nH]2)cc1NC(=O)c1ccc2c(c1)OCO2	?	2.5%	-2.1%	3.4%	10.7µM*
C=CCn1c(C)cc(C(=O)CN2C(=O)NC3(CCCc4ccccc43)C2=O)c1C (centres undefined)	0.1%	4.1%	2.9%	11.8%	19µM*
SMILES	NPC1 prom act	SMN2 splice up	ELG1 genotoxic	Rab9 prom act	FLuc counter
C/C(=N\NC(=O)c1sccc1C)c1cccnc1	?	nt	?	?	13.5µM*
COc1c(C)cc(Br)cc1C(=O)NC(=S)Nc1ccc(Cl)c(C(=O)O)c1	15.3%	nt	9.5%	19.5%	23.9µM*
Cc1cccc(NC(=O)C(=O)NNC(=O)c2ccc(C(C)(C)C)cc2)c1	0.4%	nt	5.0%	20.9%	-19.5%
Cc1ccc(SCC(=O)N/N=C/c2ccco2)cc1	-1.6%	nt	-1.4%	0.0%	1.3%
CCCn1nc2cc(C(=O)NCCc3ccc(C)cc3)ccc2c1OCC	0.1%	-4.8%	-3.9%	1.7%	-4.4%
O=C(c1cc(-c2cccc(O)c2)on1)N1CCCC1	?	nt	7.3µM*	?	6.01µM*
C=CCn1c(C)cc(C(=O)CSc2ccc(NC(C)=O)cc2)c1C	0.501µM*	-51.5%	?	0.316µM*	16.9µM*
COc1ccc(O)c(/C=C(\C#N)C(=O)Nc2cccnc2)c1	8.3%	5.2%	?	21.5%	4.78µM*
Clc1ccc(C2=NNC(=NCC3CCCO3)SC2)cc1 (centres undefined)	3.16µM*	11.2µM*	20.1%	?	12µM*
CCC(=O)Nc1cc2c3c(c1)CCC(=O)N3CCC2	-1.2%	nt	8.1%	-1.5%	0.8%
Nc1ccc(OCCc2ccccc2)cc1	?	nt	17.4%	?	-12.1%
CCCC(=O)Nc1ccc2oc(-c3cncc(Br)c3)nc2c1	1.58µM*	4.47µM*	9.2µM*	1.26µM*	?
O=C(NCCCN1CCN(c2ccc(F)cc2)CC1)c1sc2ncccc2c1-n1cccc1	nt	nt	nt	nt	1.8%
CCOC(=O)c1snc(C(=O)NC2CCCCC2)c1N	?	nt	8.2µM*	3.55µM*	13.5µM*
CCCCN(CC)CCNC(=O)Cn1c(=O)c2cccn2c2cccnc21	nt	nt	nt	nt	-3.9%
COC(=O)C1=C(C(=O)OC)[C@@H]2N(C)c3ccccc3[C@@]23C[C@@H](C(=O)OC)N(S(=O)(=O)c2c(C)noc2C)C3=N1	nt	-0.9%[9.22 µM]	nt	nt	nt
Cc1ccc(C)c(CN2C(=O)c3ccccc3S(=O)c3ccc(C(=O)N4CCN(c5ccccc5F)CC4)cc32)c1 (centres undefined)	nt	0.631µM*	nt	nt	-2.0%
Cc1ccc(S(=O)(=O)Nc2ccc3c(c2)OCCO3)cc1C	-3.0%	nt	5.3%	-0.2%	21.3µM*
O=C(N/C(=C\c1ccc([N+](=O)[O-])cc1)C(=O)N1CCCCC1)c1ccccc1Br	-2.7%	-16.9%	-1.2%	-25.4%	2.0%
O=C(O)Cn1c2c(c3ccccc31)CSc1ccc(Cl)cc1-2	-2.3%	nt	-2.3%	2.3%	?
C(=C\c1nc2ccccc2[nH]1)/c1ccccc1	0.178µM*	0.282µM*	?	0.398µM*	0.301µM*
CCCCC(=O)OCC(=O)c1[nH]c(C)c(C(=O)OCC)c1C	0.1%	27.4%	12.4%	-1.5%	1.9µM*
CCOC(=O)CSc1nc2ccc(NC(=O)c3ccc(C)cc3)cc2s1	nt	nt	nt	nt	5.36µM*
N/C(=N\OC(=O)COc1ccccc1)c1ccccn1	19.0%	-9.2%[1.84 µM]	?	23.4%	?
CNC(=S)N/N=C/c1ccc(N(C)C)cc1	3.55µM*	nt	?	2.82µM*	?
Cc1c(NC(=O)c2ccco2)cccc1-c1nc2cccnc2s1	6.1%	-11.2%	-14.7%	-2.4%	23.9µM*
COc1cc(OC)cc(-c2cc3nc(C)c(CCC(=O)NC(C)CCc4ccco4)c(C)n3n2)c1 (centres undefined)	-3.9%	-15.5%	-23.0%	7.1%	0.9%

Source: PubChem
